Experimental data as given in the supplement of paper PMC6992640.
± gives the standard deviation of the averaged measurements.

test system: HCI09 (cells of a triple-negative luminal androgen receptor type breast cancer xenograft); assay: cell viability (% of vehicle); higher = less cytotoxic; details: 10 µM; 72 h
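Further: PDX cells carrying CMV promoter-driven luciferase, viability read as total photon flux per second by IVIS imaging following D-luciferin, vehicle control 0.1% DMSO.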

SMILES | cell viability
CC12CCC3c4ccc(O)cc4CCC3C1CCC2=O (centres undefined) [Estrone] | 97.3 ± 9.7
CO[C@@]1(NC(=O)[C@H](C(=O)[O-])c2ccc(O)cc2)C(=O)N2C(C(=O)[O-])=C(CSc3nnnn3C)CO[C@@H]21.[Na+].[Na+] [Moxalactam (sodium salt)] | 108 ± 3.6
CC(C)c1cc(C(=O)N2Cc3ccc(CN4CCN(C)CC4)cc3C2)c(O)cc1O | 25.4 ± 3.1
Cl.O=C1NCC2(CCN(CCc3ccccc3)CC2)O1 [Fenspiride HCl] | 101 ± 14
C#C[C@]1(O)CC[C@H]2[C@@H]3CCC4=CC(=O)CC[C@@H]4[C@H]3C(=C)C[C@@]21CC [Etonogestrel] | 102 ± 13
Cc1cc(Nc2cc(CN3CCOCC3)c3nc(C)c(Cc4ccc(Cl)cc4F)n3n2)n[nH]1 | 64.3 ± 15
CCCC1O[C@@H]2C[C@H]3[C@@H]4CCC5=CC(=O)C=C[C@]5(C)[C@H]4[C@@H](O)C[C@]3(C)[C@]2(C(=O)CO)O1 (some centres undefined) [Budesonide] | 164 ± 40
CC(C)(C#N)c1cc(Cn2cncn2)cc(C(C)(C)C#N)c1 [Anastrozole] | 108 ± 23
O=C(Nc1cccc2c(=O)cc(-c3nn[nH]n3)oc12)c1ccc(OCCCCc2ccccc2)cc1 [Pranlukast] | 64 ± 5.3
CO[C@H]1C(=O)[C@]2(C)[C@@H](OC)C[C@H]3OC[C@@]3(OC(C)=O)[C@H]2[C@H](OC(=O)c2ccccc2)[C@]2(O)C[C@H](OC(=O)[C@H](O)[C@@H](NC(=O)OC(C)(C)C)c3ccccc3)C(C)=C1C2(C)C [Cabazitaxel] | 66.2 ± 5.4
COc1ccccc1OCC(O)CO (centres undefined) [Guaifensin] | 112 ± 21
O=C(Nc1c(Cl)cncc1Cl)c1ccc(OC(F)F)c(OCC2CC2)c1 [Roflumilast] | 118 ± 55
CCCCCC(O)C=CC1C(O)CC(=O)C1CCCCCCC(=O)O (centres undefined) [Alprostadil] | 145 ± 75
C#CC1(O)CCC2C3CCC4=CC(=O)CCC4C3CCC21C (centres undefined) [Norethindrone] | 93.6 ± 6.6
CCCc1nc(C(C)(C)O)c(C(=O)O)n1Cc1ccc(-c2ccccc2-c2nn[nH]n2)cc1 [Olmesartan] | 130 ± 18
CC12CCC3c4ccc(O)cc4CCC3C1CCC2O (centres undefined) [Estradiol] | 91.4 ± 4.4
N=C(N)NCCCC[C@@H]1NC(=O)CCSSC[C@@H](C(N)=O)NC(=O)[C@@H]2CCCN2C(=O)[C@H](Cc2c[nH]c3ccccc23)NC(=O)[C@H](CC(=O)O)NC(=O)CNC1=O [Eptifibatide] | 120 ± 79
C#CC1(O)CCC2C3CCC4=CC(=O)CCC4C3CCC21CC (centres undefined) [Levonorgestrel] | 100 ± 12
CCC(=O)OCC(=O)C1(OC(=O)CC)C(C)CC2C3CCC4=CC(=O)C=CC4(C)C3(Cl)C(O)CC21C (centres undefined) [Beclomethasone dipropionate] | 144 ± 8.8
C[C@@H]1C[C@H]2[C@H]3CCC4=CC(=O)C=C[C@]4(C)[C@@]3(F)[C@@H](O)C[C@]2(C)[C@@]1(O)C(=O)CO [Dexamethasone (DHAP)] | 148 ± 54

SMILES | cell viability
CCC(=O)OC1(C(=O)CCl)C(C)CC2C3CCC4=CC(=O)C=CC4(C)C3(F)C(O)CC21C (centres undefined) [Clobetasol propionate] | 116 ± 54
O=C(NS(=O)(=O)c1ccc(Br)s1)c1ccc(Cl)cc1Cl [Tasisulam] | 84.1 ± 17
Nc1nnc(-c2cccc(Cl)c2Cl)c(N)n1 [Lamotrigine] | 134 ± 32
Cl.O=C(CCCN1CCC(O)(c2ccc(Cl)cc2)CC1)c1ccc(F)cc1 [Haloperidol hydrochloride] | 103 ± 31
CC(=O)OC1(C(C)=O)CCC2C3C=C(C)C4=CC(=O)CCC4(C)C3CCC21C (centres undefined) [Megestrol Acetate] | 106 ± 10
O=c1c(O)c(-c2ccc(O)c(O)c2)oc2cc(O)cc(O)c12 [Quercetin] | 141 ± 4.7
O=NN(CCCl)C(=O)NCCCl [Carmustine] | 99.9 ± 62
O=C(CCCN1CCN(c2ccccn2)CC1)c1ccc(F)cc1 [Azaperone] | 96.7 ± 2.1
CC(NCCc1ccc(O)cc1)C(O)c1ccc(O)cc1.Cl (centres undefined) [Ritodrine HCl] | 101 ± 21
C#CC1(O)CCC2C3CCc4cc(OC)ccc4C3CCC21C (centres undefined) [Mestranol] | 94.681 ± 0.043
C=CCNC1=C2CC(C)CC(OC)C(O)C(C)C=C(C)C(OC(N)=O)C(OC)C=CC=C(C)C(=O)NC(=CC1=O)C2=O (centres undefined) | 26.7 ± 0.77
CCCN(CCC)S(=O)(=O)c1ccc(C(=O)O)cc1 [Probenecid] | 125 ± 6.3
Cc1onc(-c2ccccc2)c1C(=O)NC1C(=O)N2C1SC(C)(C)C2C(=O)[O-].O.[Na+] (centres undefined) [Oxacillin sodium monohydrate] | 116 ± 24
NS(=O)(=O)c1cc2c(cc1Cl)NCNS2(=O)=O [Hydrochlorothiazide] | 134 ± 72
NCCc1cnc[nH]1.O=P(O)(O)O.O=P(O)(O)O [Histamine Phosphate] | 95.2 ± 15
NCC(O)c1ccc(O)c(O)c1.O.O=C(O)C(O)C(O)C(=O)O (centres undefined) [Noradrenaline bitartrate monohydrate] | 133 ± 34
CCC1C(=O)N(C)c2cnc(Nc3ccc(C(=O)NC4CCC(N5CCN(CC6CC6)CC5)CC4)cc3OC)nc2N1C(C)C (centres undefined) [BI6727 (Volasertib)] | 26.4 ± 0.95
CCC1OC(=O)C(C)C(OC2CC(C)(OC)C(O)C(C)O2)C(C)C(OC2OC(C)CC(N(C)C)C2O)C(C)(O)CC(C)CN(C)C(C)C(O)C1(C)O (centres undefined) [Azithromycin] | 116 ± 5.9
CC(C)Cn1cnc2c(N)nc3ccccc3c21 [Imiquimod] | 72.71 ± 0.55
